Consider 107 compounds from ChEMBL document CHEMBL4513216, “Probing the Open Global Health Chemical Diversity Library for Multistage-Active Starting Points for Next-Generation Antimalarials” (ACS Infect Dis, 2020).

Out of some 68,000 compounds screened, about 2,700 (4%) showed an effect of 50% or more. The entries come from a sample that favours strong results as a whole.

This assay deals with Plasmodium berghei. Briefly: Screen against P. berghei liver stage (PbLuc), transformed with Luciferase, at 2uM. The note with it: tested at 2 uM. Type of assay: functional, HepG2.
Consider `CN1C(=O)CC(c2cnn(C)c2)C12CCN(C(=O)c1ccnnc1)CC2` (configuration not stated), for which the INHIBITION is reported as -26.73%.
The same measure for `O=C(N1CCCC1)N1CCOCC2(CCN(Cc3cccs3)C2)C1` (configuration not stated): 25.31%; for `CCC(=O)N(CC)CCc1nccs1`: 36.57%.
To `CCc1nc(CCNS(=O)(=O)c2cccc(C(=O)N(C)CC)c2)cs1` belongs 34.18%.
The same measure for `Cc1cccc(N2CCC3(CCCN(C(=O)c4cccnc4)C3)C2)n1` (configuration not stated): -37.2%.
As to `NC(=O)c1ccc2c(c1)nc1n2CCN(Cc2cccnc2)C1`, the INHIBITION was found to be 8.41%.
To `CS(=O)(=O)N1CC[C@]2(O)CCN(c3cc(C#N)ccn3)C[C@@H]2C1` belongs 19.44%.
The same measure for `Cc1cc(NC(=O)c2ccc(F)cc2Cl)n(C)n1`: 56.53%; for `CC(=O)N1CCN(C(=O)c2cnn(-c3ccccc3Cl)c2)CC1`: -90.79%; for `CCCS(=O)(=O)N1CCC2(CCC(=O)N(CCc3ccccc3)C2)CC1`: 15.56%.
The same measure for `Cc1cc(C)c(CNC(=O)NCCCNc2ccccn2)c(=O)[nH]1`: 34.65%; for `CN(C)CCOCc1cncc2c1CCN(Cc1ccccn1)C2`: 56.21%.
`CN(Cc1ccc(Cl)c(Cl)c1)C(=O)CNC(N)=O`: the INHIBITION is recorded as 32.81%.
The same measure for `CN(C)CC1CN(c2ncnc3[nH]ccc23)CCO1` (configuration not stated): -35.72%; for `Cc1nn(C)c(Cl)c1C1CCCN1C(=O)c1cnc[nH]1` (configuration not stated): 8.37%.
To `COc1ccc(NC(=O)c2ccccc2NCc2ncnn2C)cc1` belongs -25.35%; to `Cn1cnc2c1CCN(Cc1ccc(C(=O)N3CCCC3)cc1)C2`, 51.21%.
In the case of `CN1[C@@H](C(=O)NCC2CC2)C[C@@H]2CN(Cc3ccsc3)C[C@@H]21`, the INHIBITION stood at 59.5%.
To `COCC1CN(C(=O)Cc2ccccn2)Cc2ncnn2C1` (configuration not stated) belongs -54.16%; to `O=c1c2cccc(F)c2ncn1CCN1CCOCC1`, 25.37%.
In the case of `CC(C)C(=O)N1CC2(CCN(CC(C)(C)C)CC2)C1`, the INHIBITION is on record as 50.72%.
The same measure for `CC(C)c1noc(OCC(=O)N2CCCCC2C)n1` (configuration not stated): 17.48%; for `O=C1CCC2(CCC(NCc3ccsc3)CC2)N1Cc1ccccc1` (configuration not stated): 31.5%; for `CC(=O)N1CCC2(CC1)CN(C(=O)c1ccc3c(c1)OCO3)C2`: 37.54%.
Consider `OC(CNCCn1cccn1)c1ccc(F)c(F)c1` (configuration not stated), for which the INHIBITION is on record as 21.91%.
For `Cc1cc(N(C)C)nc(N2CCN(Cc3nccn3C)CC2)n1`, the INHIBITION turned out to be 50.61%.
To `Cc1noc(C)c1CN1CC[C@H]2OCC[C@@H](C(=O)N3CCCO3)[C@H]2C1` belongs 59.08%; to `O=C(NCc1cccnc1)N1CCC2(CC(=O)N(c3ccsc3)C2)C1` (configuration not stated), 13.92%.
To `O=c1ccc(-n2ccnc2)nn1CCNS(=O)(=O)c1ccc(Cl)s1` belongs -54.51%; to `O=C(NC1CC1)[C@@]12CCO[C@@H]1CCN(Cc1ccc3c(c1)OCO3)C2`, -14.64%.
The same measure for `NC(=O)NCC1CCCCN1Cc1nc(-c2ccco2)no1` (configuration not stated): -3.06%.
As for `OC1(Cn2ccc3ncccc32)CCN(Cc2ccccn2)CC1`, the INHIBITION was determined as 7.86%.
The same measure for `Cc1cc(NC(=O)c2ccc(F)cc2F)n(C)n1`: -20.8%.
For the compound `CCS(=O)(=O)N1Cc2c(Cn3cccc3)nn(C(C)C)c2C1`, the INHIBITION is reported as -24.79%.
Turning to `Cc1nc(CN2CCC3(CCN(C(=O)c4ccoc4C)CC3)C2)cs1`, the INHIBITION was -13.88%.
To `CN(C)Cc1nc(C(C)(C)NC(=O)C2CC(=O)N(CC3CC3)C2)no1` (configuration not stated) belongs 17.39%; to `O=C(NCc1ccccc1OCC1CC1)C1CCOC1` (configuration not stated), 14.82%; to `O=C(Nc1cnccn1)[C@@H]1C[C@H]2OCC[C@H]2N(Cc2ccsc2)C1`, 59.52%.
`Cn1ccnc1CN1CCC(CNS(=O)(=O)c2cccnc2)C1` (configuration not stated): the INHIBITION is listed as -43.75%.
`COCC(=O)NC(Cc1cc(N(C)C)nc(C2CC2)n1)c1ccccc1` (configuration not stated): the INHIBITION is given as 7.93%.
The same measure for `O=C(NCCc1ccccc1)N1C[C@@H]2C[C@H](C(=O)N3CCCC3)[C@H](C1)O2`: -0.89%; for `CC(C)CC(=O)N1CC(=O)N(Cc2ccco2)CC(O)C1` (configuration not stated): -6.69%; for `O=C1CC(N2CCN(c3ccccc3O)CC2)C(=O)N1Cc1cccs1` (configuration not stated): 19.62%.
The same measure for `CN1C(=O)CCCC12CCCN(C(=O)c1cc(F)cc(F)c1)C2` (configuration not stated): 12.83%.
With `Cc1cc(CN2CCN(C(=O)CCc3ccco3)CC2)on1`, the INHIBITION was determined as 19.91%.
To `CC(C)C(CNC(=O)CCn1cncn1)N1CCc2ccccc2C1` (configuration not stated) belongs 16.98%.
For the compound `CC(=O)c1cccc(NC(=O)Cn2cnc(-c3ccccc3)cc2=O)c1`, the INHIBITION is reported as 3.11%.
The same measure for `Cc1ccccc1N1CCCN(C(=O)CCc2ccncc2)CC1`: 1.42%.
To `CN(C)c1cc(C(=O)N2CCCCC2Cn2cccn2)ccn1` (configuration not stated) belongs -7.15%; to `Cc1cccc(S(=O)(=O)NC(=O)c2ccc3c(c2)nnn3C)c1`, 53.99%.
The same measure for `O=C(C1CCS(=O)(=O)CC1)N1CCC(Cc2ccc(F)cc2)CC1`: 9.75%; for `CC[C@H]1CN(C(=O)c2cnc(CN3CCCC3)s2)CC[C@@]1(C)O`: -47.18%.
As to `Cc1nc(C)c(C(C)NCc2c(C)nn(C)c2N(C)C)s1` (configuration not stated), the INHIBITION is reported as -30.49%.
Consider `CCNC(=O)[C@@H]1CCCN1[C@@H](C(=O)NC)c1ccccc1`, for which the INHIBITION came out at -11.34%.
To `CN1CC2(CCN(Cc3ncc[nH]3)CC2)CC1=O` belongs 73.62%; to `COc1cccc(C(=O)NC(C)CCN2CCOCC2)c1F` (configuration not stated), -22.65%; to `O=C(NCCn1cccn1)c1ccn(-c2cccc(F)c2)n1`, 64.16%.
Turning to `Cc1ccc(C(=O)NCC(O)c2cccc(F)c2)c(=O)[nH]1` (configuration not stated), the INHIBITION was -7.13%.
On to `c1cnc(N2CCOCC3(CN(Cc4nccs4)CCO3)C2)nc1` (configuration not stated), for which the INHIBITION amounted to 14.39%.
With `C[C@H](c1ccc(F)cc1)n1c(C2CCC2)n[nH]c1=O`, the INHIBITION was determined as 38.67%.
To `Cn1nc(-c2cccs2)cc1[C@H]1CN2CC[C@H]1C[C@@H]2CNS(C)(=O)=O` belongs 40.83%; to `CC1CN(S(=O)(=O)c2ccc(C(=O)NCC(F)F)cc2)CCCO1` (configuration not stated), 9.21%; to `CCOc1cccc2c1OCC(C(=O)NS(=O)(=O)c1cncc(Br)c1)=C2`, 51.94%.
As for `CN(C)C(=O)N1CCC2(CCCN(Cc3cnn(C)c3)C2)C1` (configuration not stated), the INHIBITION was 40.67%.
The same measure for `CC(C)NC(=O)N1CCc2onc(C(=O)Nc3cccnc3)c2C1`: 18.87%.
To `Clc1ccc(OCCCN2CCOC(Cn3cncn3)C2)cc1` (configuration not stated) belongs 9.17%; to `O=C(Nc1ccccc1)N1CCC2(CC(=O)N(c3ccsc3)C2)C1` (configuration not stated), 57.31%.
The same measure for `Oc1cc(-c2cccs2)nc(C2CCCN(CC3=CCCOC3)C2)n1` (configuration not stated): 51.88%.
Consider `CN(C)CC1(O)CCN(C(=O)c2ccc(-n3cnnc3)cc2Cl)C1` (configuration not stated), for which the INHIBITION came to 21%.
The same measure for `O=C(c1cncs1)N1CCOCC(Cc2ccccn2)C1` (configuration not stated): -11.3%; for `Cc1cccc(C2CC(=O)Nc3c2c(=O)[nH]n3C(C)C)c1` (configuration not stated): -36.73%.
To `CCOC(=O)c1n[nH]cc1CN1CCOC(Cc2ccc(F)cc2)C1` (configuration not stated) belongs -142.94%; to `COc1ccccc1-n1nc(CC(C)C)nc1Cc1nnc(N)s1`, -28.44%; to `CCc1nnc(NC(=O)c2c3c(nn2C2CCS(=O)(=O)C2)CCC3)s1` (configuration not stated), 58.53%.
The same measure for `CCCC(=O)NC1CCCN(Cc2cccs2)C1` (configuration not stated): 53.65%.
In the case of `COc1ccc2c(c1)CN(Cc1nc3c(cnn3C)c(=O)[nH]1)CC2`, the INHIBITION turned out to be 27.55%.
Consider `CCc1cccc(N2CCC(NC(=O)C3CCCO3)CC2)c1` (configuration not stated), for which the INHIBITION was 22.53%.
In the case of `CC(C)Nc1cc(N2CCC(n3cc(C4CCCC4)nn3)CC2)ncn1`, the INHIBITION worked out at -1.21%.
To `COC[C@@]12CCO[C@@H]1CCN(C(=O)COc1ccc(C)cc1)C2` belongs -42.87%; to `Cc1ccc(-c2nc(CN3CC(n4nc(C)cc4C)C3)no2)cc1`, 31.55%; to `CCN(Cc1cccc(C)c1)Cn1nc(C)c2c(C)onc2c1=O`, -1.02%.
The same measure for `CC1CCN(CCNCc2cc(-c3ccccc3)cn3nnnc23)CC1`: 26.56%; for `Cc1ccc(C(=O)N2CCOCC3(CCN(C4CCOCC4)C3)C2)o1` (configuration not stated): 14.89%; for `CCc1nc(CN(C)c2nccc(N3CCCC(O)C3)n2)no1` (configuration not stated): 11.38%.
To `CSc1ccc(CN2C[C@@H]3CC[C@@](O)(c4ccc(C)cn4)[C@@H]3C2)cc1` belongs 61.3%; to `CN(Cc1ccc(Cl)cc1)S(=O)(=O)N(C)Cc1cnn(C)c1`, -2.86%.
Take `CC1(C)CN(Cc2csc(CS(C)(=O)=O)n2)Cc2ccccc21`: the INHIBITION was found to be 52.98%.
The same measure for `COc1nc2c(cc1C(=O)N1CC[C@H](CO)[C@@H](O)C1)CCC2`: 49.02%; for `CCn1nc(CC(C)C)cc1C(=O)NCC(F)(F)F`: 1.04%; for `COc1c(CNCC(O)c2ccccc2F)c(C(C)C)nn1C` (configuration not stated): -72.31%.
Take `Cc1cc(C)cc(OCC(=O)N2CCCN(CC(N)=O)CC2)c1`: the INHIBITION was -28.76%.
The same measure for `CC(CNC(=O)N1CCS(=O)(=O)CC1)Cc1cccs1` (configuration not stated): 8.03%; for `CCN(CC)CCCC(C)NC(=O)c1ccccc1-n1cccn1` (configuration not stated): 19.33%.
The same measure for `CC(C)c1cc(C(=O)N[C@@H]2CC[C@@H](Oc3ccccc3)[C@@H]2O)on1`: 19.69%; for `CC(C)CN1CCC2(Cc3ccccc3NC2=O)C1` (configuration not stated): -1.69%; for `COc1ccc(-c2ccc(C3CNCCO3)nc2)cc1` (configuration not stated): 84.26%.
The same measure for `CS(=O)(=O)CCOCCNc1ccc2ccc(F)cc2n1`: 35.63%.
For the compound `c1cnn(CC2CN(Cc3nc(C4CC4)no3)CCO2)c1` (configuration not stated), the INHIBITION stood at 9.41%.
To `Cn1c(CN2CCCCC2)cc(=O)c(O)c1CN1CCCCC1` belongs 14.97%; to `CSC(C)CCN(Cc1ccccn1)Cc1sccc1C` (configuration not stated), -22.06%.
To `Cn1ccnc1SCCNC(=O)CC1CCc2ccccc21` (configuration not stated) belongs 1.88%.
The same measure for `Cc1nc(CN2CCC(C(=O)O)(n3ccc(-c4ccco4)n3)CC2)co1`: -26.72%; for `NC(=O)CSCC(=O)NCC1CCCC1`: 60.79%.
Regarding `CC(C)NC(=O)N1CCCC2(CCN(c3ccsc3)C2=O)C1` (configuration not stated), the INHIBITION came out at 17.77%.
The same measure for `Cc1nc(CC(=O)N2CCC(c3ccn4nccc4n3)CC2)cs1`: 3.03%; for `CN(CC(=O)NCC(=O)Nc1ccc(F)cc1)Cc1cccs1`: 69.13%; for `Cc1noc(C)c1C(=O)N1CCC(c2[nH]ncc2S(C)(=O)=O)C1` (configuration not stated): 13.58%.
